Experimental findings from PubChem BioAssay AID1347075 (National Center for Advancing Translational Sciences (NCATS), 2019) are described below.

The campaign covered roughly 400,000 compounds. About 5,500 (1.4%) were called active. Inconclusive results (about 9%) are left out. Calls follow the shape of the dose curve; as a rule, active = well fitted cell-killing curve with a large enough effect; inconclusive = small, poorly fitted or top-dose-only effect, or effect the other way; inactive = flat fitted curve, though single readings scatter. What follows is part of a selection rich in actives, with near analogues and random picks from the rest. Where a call stands in place of a potency, no number is given.
Potency is read from the fitted curve at half-maximal effect.

The experiment is described as follows: qHTS assay for MDR1-selective chemotherapeutics: Primary screen using the parental adenocarcinoma cell KB-3-1. Also: nearly all actives have a fitted effect of over 60% in size. Particulars: KB-3-1 viability, CellTiter-Glo ATP luminescence, 72 h; series mostly up to 46.1 µM. The method in brief:
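Cytotoxicity measured as CellTiter-Glo luminescence after 72 h at 37 C. Compound titrations were pinned onto drug-naive KB-3-1 parental adenocarcinoma cells grown in DMEM with 10% FBS, and normalized data fitted to concentration-response curves.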
(In general: In qHTS, concentration-response curves come from the screen itself.)
`CCOC(=O)CN1C(C(=O)c2ccccc2)=C(OC(=O)C(C)(C)C)c2ccccc2S1(=O)=O`: the Potency entry was “inactive”.
`O=C(NNC(=S)NC(=O)c1cn(-c2ccccc2)nc1-c1ccccc1)c1ccncc1`: the Potency is 8.2 µM (active).
In the case of `CC1CCN(c2nc3ccc(C(=O)N4CCN(c5ccccc5)CC4)cc3s2)CC1` it was “inactive”.
Turning to `Cc1ccc(C(=O)C[n+]2cc(-c3ccccc3)n3c2CCCCC3)cc1`, the Potency is 8.2 µM (active).
For `COc1ccc(N2CCN(S(=O)(=O)c3ccc4c(c3)CC(=O)N4)CC2)cc1`, the Potency result is “inactive”.
Regarding `O=C(CCn1c(=O)c2ccccc2n(Cc2ccc(Cl)cc2)c1=O)NCc1ccc2c(c1)OCO2`, the Potency entry is “inactive”.
As for `COc1ccc(-c2nc3c(s2)CCc2onc(-c4ccc(OC)cc4)c2-3)cc1`, the figure is 20.6 µM (active); as for `COc1ccc(CNC(=O)c2cc3cccc(OC)c3oc2=O)cc1`, “inactive”.
Take `CCOC(=O)c1c(C)oc2nc(C)nc(Nc3ccc(CC)cc3)c12`: the Potency entry was “inactive”.
As for `CCC1CCCCN1Cc1c(O)ccc2c(=O)c(Oc3ccccc3Cl)c(C(F)(F)F)oc12` (stereo unspecified), the entry is “inactive”; as for `CN(CCC#N)c1ccc(C=O)cc1`, “inactive”.
In the case of `C=CC(=O)OCCOCCOCCOCCOC(=O)C=C` it was 10.3 µM (active).
In the case of `O=C1CC(c2nnc(Cc3ccc(Cl)cc3)o2)CN1c1ccccc1` (stereo unspecified) it was “inactive”.
On to `Cc1ccn2c(-c3csc(Nc4ccc(C(=O)O)cc4)n3)c(C)nc2c1`, for which the Potency result is “inactive”.
Turning to `COc1ccccc1CNC(=O)CCn1c(=O)sc2ccccc21`, the Potency entry is “inactive”.
In the case of `CC(C)(C)OC(=O)NCCCCCNC(=O)c1nc[nH]c1C(=O)NCc1ccccc1` it was “inactive”; in that of `Cc1cc(Cl)ccc1OCC(=O)N(Cc1ccc(N(C)C)cc1)C1CCS(=O)(=O)C1` (stereo unspecified), “inactive”.
As for `Cc1nc2c(c(C)nn2-c2ccccc2)c(C)c1CCC(=O)NCCc1ccc(Cl)cc1`, the entry is “inactive”; as for `CCOC(=O)C1C(C)C(C(C)(C)C)N(S(=O)(=O)c2ccc(C)cc2)C1c1ccccc1` (stereo unspecified), 23.1 µM (active).
Turning to `CCOCCC(=O)Nc1ccc2c(c1)c(=O)n(C)n2-c1ccc2ccccc2c1`, the Potency is 3.66 µM (active).
`COC(=O)Nc1nc2ccc(Sc3ccccc3)cc2[nH]1`: the Potency is 1.46 µM (active).
In the case of `Cc1nc2nc(SCC(=O)N(Cc3ccccc3)C(C)C)nn2c(C)c1Cc1ccccc1Cl`, the Potency result was “inactive”.
Turning to `CC(=O)N1c2ccc(S(=O)(=O)N3CCCCCC3)cc2CC1C(=O)NCc1ccccc1C` (stereo unspecified), the Potency result is “inactive”.
As to `O=C(Nc1cccc(Cl)c1)c1csnn1`, the Potency result is “inactive”.
As for `Cn1c(NCc2cccnc2)nc2cc(-c3ccc(F)cc3)sc2c1=O`, the entry is “inactive”; as for `O=C1CCCC2=C1[C@@]1(CCC(c3ccccc3)C1)N=C(Nc1nc3ccccc3o1)N2` (stereo partly specified), “inactive”; as for `CCNC(=S)Nc1ccc2c(c1)c(=O)n(C)n2Cc1ccc(Cl)cc1`, “inactive”.
As for `Cc1cc(C(=O)OCC(=O)NCc2ccco2)c(C)n1-c1ccccc1`, the figure is 4.61 µM (active); as for `Cn1cc([N+](=O)[O-])c(C(=O)Nc2ccc3c(c2)OCCO3)n1`, “inactive”; as for `COc1ccc(OC)c(-c2noc(N3CCN(c4cc(Cl)ccc4C)CC3)n2)c1`, “inactive”.
On to `O=C(NC1CCCCC1)c1ccc(Cn2c(SCc3ccccc3)nc3cccnc32)cc1`, for which the Potency result is “inactive”.
In the case of `O=C(NCc1ccccc1)C1CCN(S(=O)(=O)c2ccc3[nH]c(=O)ccc3c2)CC1` it was “inactive”; in that of `Cn1nc(-c2ccccc2)c(CO)c1Sc1ccccc1`, “inactive”.
For `CC(C)(C)OC(=O)N(Cc1ccco1)S(=O)(=O)c1ccccc1Br`, the Potency result is “inactive”.
In the case of `CCOc1ccc(C(=O)c2cn(Cc3ccc(F)cc3)c3ccc(F)cc3c2=O)cc1` it was “inactive”; in that of `Cc1ccc2cccc(NC(=O)c3cccc4ccccc34)c2n1`, “inactive”; in that of `Cc1ccc(S(=O)(=O)N2CCN(c3nc(-n4cnc5ccccc54)nc4ccccc34)CC2)cc1`, “inactive”.
In the case of `COc1cccc(-c2nnc(SCCOc3ccc4c(C)cc(=O)oc4c3)o2)c1` it was “inactive”.
With `CCC(CC)C(=O)N1CCc2cc(OC)c(OC)cc2C1COc1ccc(F)cc1` (stereo unspecified), the Potency entry is “inactive”.
As for `Cc1cccc(NC(=O)CSc2nc3c([nH]c4ccccc43)c(=O)n2-c2cc(C)cc(C)c2)c1`, the entry is “inactive”.
As for `COc1ccc(C2C(C#N)=C(/N=C/N3CCOCC3)OC3=C2C(=O)CC(C)(C)C3)cc1OC` (stereo unspecified), the entry is “inactive”; as for `COc1cccc(C(=O)NC2(C(F)(F)F)C(=O)Nc3c2c(=O)[nH]c(=O)n3-c2ccc(C)cc2)c1` (stereo unspecified), “inactive”; as for `COc1ccccc1CNC(=O)CCn1c(=O)c2ccccc2n(CC(=O)Nc2ccc(Br)cc2F)c1=O`, “inactive”.
As for `COc1cc2c(cc1OC)CN(C(=O)c1cc(S(=O)(=O)N3CCCCC3)ccc1Cl)CC2`, the entry is “inactive”; as for `COc1ccc(C(C)=O)cc1CSc1nc2nc(C)cc(C)n2n1`, “inactive”.
For the compound `Cc1ccc(S(=O)(=O)c2c(Nc3cccc(Cl)c3)sc(C(=O)c3ccc4c(c3)OCO4)c2N)cc1`, the Potency is 14.6 µM (active).
`N#Cc1ccc(-c2cccs2)nc1SCc1ccc(Br)cc1`: the Potency entry is “inactive”.
In the case of `CCCCNC(=O)c1cc(-c2ccc(Cl)c(Cl)c2)on1`, the Potency entry was “inactive”.
In the case of `N#Cc1c(-c2cccs2)nc(SCC(=O)c2ccc(Br)cc2)[nH]c1=O` it was “inactive”.
For the compound `O=C(CSc1nc2c(c(=O)[nH]1)CN(Cc1ccc3c(c1)OCO3)CC2)Nc1cc(F)ccc1F`, the Potency result is “inactive”.
In the case of `CC(NC(=O)c1cc2c(=O)n3ccccc3nc2n(C(C)C)c1=N)c1ccccc1` (stereo unspecified) it was “inactive”; in that of `CC(=O)Nc1cccc(-c2ccnc3c2CC(C)(C(=O)NCc2ccccc2)O3)c1` (stereo unspecified), 2.91 µM (active); in that of `CC1CCCCC1NC(=O)COc1ccc(C#N)cc1` (stereo unspecified), “inactive”.
As for `CC(=O)Nc1ccc(N2CCOCC2)c(C(=O)Nc2cccc(C)c2)c1`, the entry is “inactive”; as for `COc1cccc(C(=O)NCCS(=O)(=O)NCC2CCCO2)c1` (stereo unspecified), “inactive”.
As for `COc1ccc(NC(=O)CSc2nc3ccccc3[nH]2)cc1`, the Potency result is “inactive”.
On to `O=C(NCCC1CCCCN1S(=O)(=O)c1cccs1)C(=O)Nc1ccc(F)cc1F` (stereo unspecified), for which the Potency was 23.1 µM (active).
As for `COc1cc(C=C(OC(C)=O)c2ccc3c(c2)OCO3)cc(OC)c1OC`, the Potency result was “inactive”.
With `O=C(CSc1ccccc1)Nc1ccc(C(=O)Nc2cccc(O)c2)cc1`, the Potency result is “inactive”.
In the case of `Cc1ccc2c(c1)-c1c(cnn1CC(=O)Nc1ccccc1C#N)CO2` it was “inactive”.
For the compound `COc1ccc(-c2nc3c4ccccc4n(CC(=O)Nc4ccc(C(C)=O)cc4)c(=O)n3n2)cc1`, the Potency entry was “inactive”.
